Hit rate of the full screen: of about 69,000 compounds, about 8,600 (12%) showed an effect of 50% or more. This excerpt belongs to a sample that is enriched for strong results.
What follows are molecules tested on Plasmodium berghei (assay: Screen against P. berghei liver stage (PbLuc), transformed with Luciferase, at 10uM). Details: tested at 10 uM.
Assay type: functional, HepG2

SMILES	INHIBITION [%]
Cc1cnn(CCNCc2cccc(C#N)c2)c1	32.2
Cc1nn(C)c(N(C)C)c1CNCc1ccc2c(c1)OCO2	11.4
CN(C)c1nc(N)nc(CN2CCCC(c3ccccc3)CC2)n1 (configuration not stated)	57.8
COC(=O)CCc1c(C)nc2cc(O)nn2c1C	53.5
O=C([C@@H]1CC[C@@H]2[C@@H](CCN2c2ccncn2)O1)N1CCCCO1	5.68
CC(=O)NCC(=O)N1CCC2(CC1)NC(=O)CC2c1cnn(C)c1 (configuration not stated)	43.1
Cc1sc(-n2cnnn2)c(C(=O)NC(C)C)c1C	21.2
CC(C)CCC(C)NC(=O)c1ccc(OCC(N)=O)cc1 (configuration not stated)	-36.5
CS(=O)(=O)NCC1CCCN(C(=O)Nc2ccccc2N2CCCC2)C1 (configuration not stated)	-75.9
Cc1noc(C)c1CNC(=O)N(C)C1CCN(c2ccccc2)C1=O (configuration not stated)	31.2
CCc1ccc(NC(=O)c2cnc(N3CCCC3)nc2C)cc1	-55.4
CN(C)CCn1c2c(ccc1=O)CC(NC(=O)c1cnccn1)CC2 (configuration not stated)	14.6
COC1CCN(C(=O)C2CC(=O)N(c3ccccc3Br)C2)CC1 (configuration not stated)	61.7
CCCN(CCc1ccccc1)c1ncnc2oc(C)nc12	25.4
O=S(=O)(c1ccccc1)N1CCC2(CCCN2Cc2cccc(F)c2)C1 (configuration not stated)	78.8
CC1c2ncc(CNC(=O)C3CC3)n2CCN1Cc1cccnc1 (configuration not stated)	-5.31
COc1cccc(-c2noc(C3CCN(Cc4cccs4)C3)n2)c1 (configuration not stated)	49.6
CC(CNC(=O)c1cnccn1)Oc1ccc(F)cc1 (configuration not stated)	69.9
COCCN1CCO[C@H]2CN(Cc3cc[nH]n3)C[C@H]21	40.3
N#Cc1ccc(NC2CCN(CC(F)F)CC2)c(F)c1	8.53
CC(=O)c1c(F)cccc1NCC(O)C(C)(C)C (configuration not stated)	30.5
CC(C)c1cc(C2CCN(C(=O)Cn3cncn3)CC2)[nH]n1	17
CCC(=O)NCC1(O)CCC(C(C)(C)C)CC1 (configuration not stated)	-5.92

SMILES	INHIBITION [%]
Cn1cnnc1C1CCCN1C(=O)Nc1cccc(OC(F)F)c1 (configuration not stated)	30.7
COCC(=O)N[C@H](C(=O)NC(C)c1cc(C)ccc1C)C(C)C (some centres not stated)	57.4
CC(C)CC(CO)NC(=O)NCc1csc(N(C)C)n1 (configuration not stated)	-5.1
CCn1nc(C)c2nc(C(C)C)nc(NCCCO)c21	-9.48
Cc1nn(C)c(C)c1NC(=O)c1cccc(CN2C[C@H]3CC[C@@H](C2)N3)c1	16
O=C(NC1CCC1)[C@@H]1CCO[C@@H]2CCN(C3CCCC3)C[C@H]21	-25.2
Cc1cccc(C(=O)N2CCCC[C@]3(C)NC(=O)CCC[C@H]23)n1	31.6
CCn1c(Cn2cncn2)nnc1C1CCN(Cc2cccnc2)CC1	-50.8
COc1ccccc1C(C)N1CCN(S(=O)(=O)N(C)C)CC1 (configuration not stated)	14.7
CS(=O)(=O)N[C@@H]1CN(Cc2ccc3ccccc3c2)C[C@H]1O	-6.88
CN1CCC(N2CCCC(C(=O)N3Cc4ccccc4C3)C2)CC1 (configuration not stated)	10.6
CNC(=O)[C@@H]1[C@@H](c2ccccc2)CN2CCN(Cc3ccco3)C[C@H]12	57
CCOc1ccc(CN2CCC(c3[nH]ncc3C)C2)cc1CO (configuration not stated)	14.65
Cc1nc(CN2CCCC(NCCOc3ccccc3C#N)C2)no1 (configuration not stated)	44.1
CC(C)c1nnc2n1CC(CNc1cnc3ccccc3n1)CC2 (configuration not stated)	43.4
CN(C)c1ncccc1CNC(=O)NCc1ccc(Cl)s1	-10.1
Cc1nc(N2CCN(C(=O)C3CCCC3)CC2)c2c(n1)c(C)nn2C	35.8
CCc1nc(CN(C)C2CCN(CC(=O)N(C)C)C2)no1 (configuration not stated)	24
O=C(C1CCC1)N1CCC(C2CCN(Cc3ccc(Cl)cc3)C2)CC1 (configuration not stated)	55.6
CCNC(=O)[C@@H]1C[C@@H](NC(=O)c2ccsc2)CN1CCCSC	-16.9
CC(NC(=O)CN1CCN(c2cccc(Cl)c2)CC1)c1ccco1 (configuration not stated)	22.6
Cc1cccc(CN2C(=O)CC[C@@H]3[C@H]2CCN3C(=O)c2ccsc2)n1	14.8
Cc1nc(CN2C(=O)CC[C@@H]3[C@H]2CCN3C(=O)c2ccccn2)cs1	48.6

SMILES	INHIBITION [%]
Cc1cc(C(=O)N2CCCC3(COCCN(c4ncccn4)C3)C2)[nH]n1 (configuration not stated)	33.4
O=C1CCOC[C@]2(CN(Cc3ccccc3)C[C@H]2c2cccc(F)c2)N1	-38.8
Cc1cnc(NC2CCN(CC(=O)Nc3ccccc3)CC2)nc1C	14.8
Cc1nc2c(c(NC3CC3)n1)CCN(C(=O)C1(C#N)CC1)CC2	68.4
CC(C)(C)C(=O)c1ccsc1NC(=O)CCNC(=O)c1ccco1	75.8
O=C(Cc1cccnc1)N1C[C@H]2CC[C@@H](C1)N(Cc1ccccc1)C2=O	40.4
COC(=O)CC(NC(=O)c1cccc(N2CCCC2=O)c1)C(=O)OC (configuration not stated)	2.55
Cn1nc(COc2cccnc2)c2c1CCN(c1cnccn1)C2	53.5
COCC1c2c(cnn2CC2CC2)CCN1Cc1ccc(C)o1 (configuration not stated)	-52.7
Cc1cc(=O)c2ccccc2n1CC1CCCN(C)C1 (configuration not stated)	-9.92
CCc1cnc(CN(C)C2CCN(CCn3cc(C#N)cn3)C2)o1 (configuration not stated)	52.5
CC[C@H](C)[C@H](N)C(=O)N1CC(=O)c2sc(NC3CCCCC3)nc2C1	35.2
CCCn1nnnc1COC(=O)C1COc2ccc(Cl)cc2C1 (configuration not stated)	32.3
CN(C)C(=O)CN1CC[C@H]2CN(C3CCOCC3)C[C@@H]2C1=O	30.9
O=C([C@@H]1CCO[C@@H]2CCN(CC3CC3)C[C@H]21)N1CCCCO1	61.5
CCn1cnnc1CNC(=O)N1CCOC(c2ccccc2Cl)C1 (configuration not stated)	17.5
Cc1cccc(NC(=O)N2CCC(CO)(Nc3ccccc3)CC2)c1	-15.96
CC(C)c1nnc2n1CCN(C(=O)c1ccc3c(c1)CCC3)C2	-12.2
CN(C)CCN1C[C@@H]2CN(S(=O)(=O)c3ccccc3)C[C@@H]2C1=O	53.9
Cc1noc2nc(C3CCCN(Cc4cccnc4)C3)cc(C(F)F)c12 (configuration not stated)	41.2
CCC(Nc1nc(CCN)nc2ccccc12)c1cc(C)ccn1 (configuration not stated)	-1.25
